# Data: paper PMC3218832
# Tests used:
# Assay in all cases: protein binding microarray; high values mean tight binding
# Conditions in all cases: dsDNA, one strand shown
# [1] = molecular target: RELARELA (p65 homodimer) (Homo sapiens, UniProt Q04206 1-307)
# [2] = molecular target: p50p50 homodimer (Homo sapiens, UniProt P19838 7-356)
# [3] = molecular target: T1, p52p52 homodimer (Homo sapiens, UniProt Q00653 4-332)
# T1 sequence: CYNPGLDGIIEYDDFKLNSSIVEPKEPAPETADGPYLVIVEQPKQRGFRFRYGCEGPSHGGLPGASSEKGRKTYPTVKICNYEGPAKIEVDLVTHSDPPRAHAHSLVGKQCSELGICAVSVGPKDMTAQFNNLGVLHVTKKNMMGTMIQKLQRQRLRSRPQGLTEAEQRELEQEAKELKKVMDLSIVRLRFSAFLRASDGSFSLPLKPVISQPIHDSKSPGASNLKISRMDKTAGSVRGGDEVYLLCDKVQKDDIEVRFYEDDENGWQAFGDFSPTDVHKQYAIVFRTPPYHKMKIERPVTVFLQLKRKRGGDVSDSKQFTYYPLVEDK
# [4] = molecular target: RELA (p65) subunit of heterodimer;p50 subunit (Homo sapiens;Homo sapiens, UniProt Q04206;P19838 1-307;7-356)
# Sequence of RELA (p65) subunit of heterodimer;p50 subunit (Q04206 1-307, chain 1 of 2): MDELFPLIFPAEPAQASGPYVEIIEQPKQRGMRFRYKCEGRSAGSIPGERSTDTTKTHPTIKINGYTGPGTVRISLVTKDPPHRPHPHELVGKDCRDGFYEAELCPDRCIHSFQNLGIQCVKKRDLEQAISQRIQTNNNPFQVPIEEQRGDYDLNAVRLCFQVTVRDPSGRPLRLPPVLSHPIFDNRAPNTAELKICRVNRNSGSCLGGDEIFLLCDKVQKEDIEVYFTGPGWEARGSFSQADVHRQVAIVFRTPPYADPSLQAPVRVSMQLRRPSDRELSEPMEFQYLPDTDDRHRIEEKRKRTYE
# Sequence of RELA (p65) subunit of heterodimer;p50 subunit (P19838 7-356, chain 2 of 2): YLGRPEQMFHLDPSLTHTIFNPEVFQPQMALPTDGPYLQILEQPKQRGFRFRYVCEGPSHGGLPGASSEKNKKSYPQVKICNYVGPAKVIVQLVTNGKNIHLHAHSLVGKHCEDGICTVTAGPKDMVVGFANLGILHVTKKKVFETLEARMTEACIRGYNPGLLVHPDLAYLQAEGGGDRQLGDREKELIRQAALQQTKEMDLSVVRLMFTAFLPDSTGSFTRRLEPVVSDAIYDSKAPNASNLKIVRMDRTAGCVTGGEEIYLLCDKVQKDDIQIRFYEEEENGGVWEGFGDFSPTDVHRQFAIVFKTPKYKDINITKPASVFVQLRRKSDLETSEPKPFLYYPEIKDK
# [5] = molecular target: RELA (p65) subunit of heterodimer;p52 subunit (Homo sapiens;Homo sapiens, UniProt Q04206;Q00653 1-307;4-332)
# [6] = molecular target: RELB subunit;p50 subunit (Homo sapiens;Homo sapiens, UniProt Q01201;P19838 120-401;7-356)
# [7] = molecular target: T2, RELB subunit;p52 subunit (Homo sapiens;Homo sapiens, UniProt Q01201;Q00653 120-401;4-332)
# T2 sequence 1: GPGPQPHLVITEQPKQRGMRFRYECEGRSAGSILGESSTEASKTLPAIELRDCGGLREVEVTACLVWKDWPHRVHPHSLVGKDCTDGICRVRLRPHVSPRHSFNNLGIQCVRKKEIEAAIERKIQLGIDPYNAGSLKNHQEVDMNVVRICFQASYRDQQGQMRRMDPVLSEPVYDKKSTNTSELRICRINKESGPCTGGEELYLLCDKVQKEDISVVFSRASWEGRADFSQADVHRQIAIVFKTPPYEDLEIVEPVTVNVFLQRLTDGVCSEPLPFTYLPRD
# T2 sequence 2: T1 sequence
# [8] = molecular target: C-Rel subunit;p50 subunit (Homo sapiens;Homo sapiens, UniProt Q04864;P19838 1-285;7-356)
# [9] = molecular target: T3, C-Rel subunit;p52 subunit (Homo sapiens;Homo sapiens, UniProt Q04864;Q00653 1-285;4-332)
# T3 sequence 1: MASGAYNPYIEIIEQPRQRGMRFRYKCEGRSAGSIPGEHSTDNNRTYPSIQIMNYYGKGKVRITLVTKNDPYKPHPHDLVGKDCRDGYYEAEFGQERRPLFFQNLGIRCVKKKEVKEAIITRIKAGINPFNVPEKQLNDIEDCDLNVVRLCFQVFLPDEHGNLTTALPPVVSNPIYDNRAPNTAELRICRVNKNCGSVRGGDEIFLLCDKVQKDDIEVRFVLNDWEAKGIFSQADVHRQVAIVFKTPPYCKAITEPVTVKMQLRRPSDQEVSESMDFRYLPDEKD
# T3 sequence 2: T1 sequence
# Sequence of RELARELA (p65 homodimer) (Q04206 1-307): as the sequence (Q04206 1-307, chain 1 of 2) above
# Sequence of p50p50 homodimer (P19838 7-356): as the sequence (P19838 7-356, chain 2 of 2) above
Sequence,binding signal [1] [z-score],binding signal [2] [z-score],binding signal [3] [z-score],binding signal [4] [z-score],binding signal [5] [z-score],binding signal [6] [z-score],binding signal [7] [z-score],binding signal [8] [z-score],binding signal [9] [z-score]
CAATTGCTCCC,-0.396,-0.852,-0.46,-0.685,-0.589,-0.487,-0.531,-0.849,-0.604
AAGGATACCCC,0.0433,0.446,0.189,0.436,0.502,0.457,0.95,0.507,0.247
GAAAACGTCCT,-0.176,-1.26,-0.536,-0.838,-0.654,-0.872,-0.687,-0.823,-0.648
GAAATAGTCCC,0.835,1.16,1.31,1.16,0.964,1.38,0.953,0.838,0.853
AAGAAGGTCCT,-0.0161,-1.4,-0.396,-1.13,-0.801,-0.786,-0.511,-1.3,-0.718
GGGATAGTCCC,2.07,0.707,2.94,1.82,2.15,1.87,1.6,1.32,1.96
AGGGGGGCCCT,-0.0645,0.812,0.991,0.478,1.13,0.542,1.2,0.525,1.04
AGGGGAGTCCT,0.691,0.962,1.64,0.872,1.1,0.907,0.881,0.64,0.78
GAGGAAATCCT,0.229,-0.905,-0.463,-0.399,-0.425,-0.858,-0.718,-0.315,-0.369
CAGGGCTCCCT,-0.815,-0.631,-0.475,-0.698,-0.717,-0.43,-0.477,-0.901,-0.708
AGATGGCTCCC,-0.478,-1.77,-0.619,-0.849,-0.797,-0.91,-0.841,-1.25,-0.874
CAAGAACCCCC,-0.244,1.28,1.21,1.6,1.28,1.46,1.32,1.04,0.879
AGGAAGCCCCC,0.317,1.14,1.3,1.61,1.31,1.03,1.07,1.09,1.7
AAGATCGTCCC,0.328,0.168,0.307,-0.197,-0.135,0.309,0.078,0.266,-0.166
CGGTGAGCCCC,-0.508,0.0715,-0.0385,-0.0467,0.0767,-0.0666,0.236,0.3,0.314
CAGGATATCCC,0.644,-0.266,-0.111,-0.14,-0.0926,-0.231,-0.211,-0.116,-0.032
CGAATTCTCCT,-0.00416,-1.08,-0.594,-0.48,-0.707,-0.948,-0.835,-0.873,-0.63
AGATGCGCCCT,-0.621,-1.13,-0.603,-0.768,-0.721,-1.01,-0.804,-1.47,-0.758
GAAAACATCCC,0.244,-0.173,-0.106,-0.0842,-0.0683,-0.24,-0.321,-0.174,-0.211
GGAGTCTCCCC,1.17,0.531,0.409,1.27,0.997,0.547,0.514,0.822,0.954

Sequence,binding signal [1] [z-score],binding signal [2] [z-score],binding signal [3] [z-score],binding signal [4] [z-score],binding signal [5] [z-score],binding signal [6] [z-score],binding signal [7] [z-score],binding signal [8] [z-score],binding signal [9] [z-score]
AGGTAGGTCCC,-0.0694,-0.0842,0.305,-0.0951,0.0859,0.0975,0.178,0.0304,0.122
GGATGACTCCC,-0.304,-0.794,-0.473,-0.49,-0.701,-0.618,-0.826,-0.932,-0.692
AGGAGTGTCCC,1.3,0.0859,0.362,0.736,0.372,0.333,0.321,0.586,0.486
CAAGATTCCCT,0.527,1.13,0.975,0.96,0.948,1.02,1.01,1.06,0.715
AGGGTTGCCCT,-0.236,-1.22,-0.523,-0.681,-0.727,-0.807,-0.774,-0.341,-0.29
GAGAGGTCCCT,0.699,0.517,0.431,0.364,0.0823,0.659,0.436,0.182,0.0392
CAAAAGACCCT,-0.503,0.305,-0.0206,0,0.196,-0.111,-0.0281,-0.615,0.0358
GAATAGGTCCT,-0.471,-1.25,-0.387,-1.08,-0.8,-0.766,-0.501,-1.35,-0.527
GAGGTTGCCCT,-0.221,-1.5,-0.704,-0.605,-0.676,-0.817,-0.624,-0.77,-0.503
GGAGAAGTCCT,0.391,-0.831,-0.506,-0.525,-0.585,-0.798,-0.864,-0.433,-0.307
CGAGTGGTCCC,-0.301,-0.0725,-0.0457,-0.513,-0.369,0.0154,-0.138,-0.515,-0.428
AAAGTCGTCCT,-0.192,-1.25,-0.599,-1.25,-0.839,-0.89,-0.666,-1.18,-0.704
CGAGTTGCCCC,0.677,0.0517,-0.0293,0.542,0.31,0.428,0.407,0.855,0.564
AAGAACACCCC,-0.22,0.317,0.0847,0.107,0.232,0.176,0.504,0.232,0.274
AAAAGGGCCCT,-0.729,-0.423,-0.373,-0.762,-0.52,-0.464,-0.386,-1.07,-0.406
AAAAACCTCCC,0.0581,0.2,-0.135,0.166,-0.13,0.0831,0.117,0.28,0.0846
CGGTACTCCCT,0.445,0.837,0.708,0.515,0.425,0.724,0.415,0.323,0.382
GAGTTGGCCCT,-0.84,-1.24,-0.495,-0.546,-0.734,-0.243,-0.397,-0.778,-0.623
AAGGGCACCCC,-0.322,-0.576,-0.342,-0.454,-0.414,-0.379,-0.217,-0.33,-0.364
AAGGAACCCCT,-0.469,0.961,0.532,0.281,0.861,0.479,0.874,0.215,0.603

Sequence,binding signal [1] [z-score],binding signal [2] [z-score],binding signal [3] [z-score],binding signal [4] [z-score],binding signal [5] [z-score],binding signal [6] [z-score],binding signal [7] [z-score],binding signal [8] [z-score],binding signal [9] [z-score]
AAGGGAATCCC,2.03,0.857,2.29,1.16,1.75,1.21,1.57,1.02,1.92
CGGGAGATCCT,-0.093,0.247,0.164,-0.217,0.0606,0.132,0.152,-0.227,0.0327
CGAATCATCCC,-0.386,-0.966,-0.352,-0.734,-0.619,-0.644,-0.752,-0.745,-0.523
AAATGGACCCC,-0.781,-0.458,-0.348,-0.532,-0.428,-0.448,-0.0987,-0.615,-0.473
GGAAATTTCCT,3.45,0.318,0.15,1.83,1.22,0.0518,0.485,0.9,1.42
CAGTGAGTCCC,0.14,0.525,0.308,0.411,0.115,0.511,0.164,0.393,0
GAGATATCCCC,0.294,1.12,1.16,1.33,1.3,1.08,0.95,0.698,0.964
AAGGAGCTCCC,-0.693,-0.999,-0.562,-0.64,-0.893,-0.741,-0.874,-0.927,-0.843
CAGTTTGCCCC,1.6,0.492,0.189,1.17,0.571,0.532,0.563,1.5,0.899
GAATGAGCCCT,-1.06,-1.39,-0.606,-0.778,-0.989,-1.17,-0.969,-1.55,-1.02
AGGTTACCCCT,-0.124,0.813,0.514,0.468,0.804,0.84,1.36,0.567,0.609
GAATATTCCCT,1.37,1.19,1.3,1.24,1.28,1.04,1.2,0.882,1.16
GGAATGATCCC,-0.0862,-0.737,-0.387,-0.382,-0.396,-0.763,-0.764,-0.432,-0.264
CAGGACTTCCT,-0.0226,-0.664,-0.608,-0.403,-0.542,-0.897,-0.842,-0.448,-0.475
GGGTGGGCCCT,0.392,-0.139,-0.133,-0.0704,-0.184,-0.392,-0.318,-0.304,0.357
AAGTGTGTCCT,-0.0699,-1.1,-0.57,-0.888,-0.62,-0.808,-0.709,-0.908,-0.763
AAATAACCCCC,0.321,1.39,1.6,1.69,1.48,1.69,1.68,1.32,1.39
AGAGATGCCCT,-0.748,-1.63,-0.655,-0.706,-0.889,-1.04,-0.94,-0.882,-0.704
CAGTTACTCCT,-0.453,-1.22,-0.649,-0.763,-0.94,-0.976,-0.763,-1.08,-0.871
GAAGGGACCCC,-0.812,0.244,0.629,-0.173,0.512,0.268,0.639,-0.159,0.296
